Data reported in ChEMBL document CHEMBL1961873, “Compounds: GSK PKIS; Assays: Nanosyn kinase panel” (2012).

Columns and labels:
[1] = target: Sphingosine kinase 1 (Homo sapiens) (UniProt Q9NYA1); details: at 1 µM;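 note: mean SPHK1 inhibition value reported from the GSK PKIS kinase panel screen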
[2] = target: T1, Sphingosine kinase 2 (Homo sapiens) (UniProt Q9NRA0); details: at 0.1 µM
T1 sequence (whole entry): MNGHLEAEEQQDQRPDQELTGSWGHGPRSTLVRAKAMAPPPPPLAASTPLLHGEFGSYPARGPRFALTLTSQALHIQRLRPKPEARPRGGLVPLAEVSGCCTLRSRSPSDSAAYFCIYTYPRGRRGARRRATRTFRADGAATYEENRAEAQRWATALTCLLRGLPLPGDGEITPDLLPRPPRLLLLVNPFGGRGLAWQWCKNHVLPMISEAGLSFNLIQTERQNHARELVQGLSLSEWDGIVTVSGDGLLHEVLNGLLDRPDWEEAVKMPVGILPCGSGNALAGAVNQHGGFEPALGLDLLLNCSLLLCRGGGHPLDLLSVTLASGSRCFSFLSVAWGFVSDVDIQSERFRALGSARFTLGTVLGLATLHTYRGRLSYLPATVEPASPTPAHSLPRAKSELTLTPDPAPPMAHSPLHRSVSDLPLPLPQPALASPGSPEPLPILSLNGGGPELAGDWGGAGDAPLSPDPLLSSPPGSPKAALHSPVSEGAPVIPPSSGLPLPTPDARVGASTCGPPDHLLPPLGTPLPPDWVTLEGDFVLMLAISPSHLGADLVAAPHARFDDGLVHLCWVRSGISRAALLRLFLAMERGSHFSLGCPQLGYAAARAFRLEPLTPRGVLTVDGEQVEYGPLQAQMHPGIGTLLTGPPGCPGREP

[3] = target: T1, Sphingosine kinase 2 (Homo sapiens); details: at 1 µM
[4] = target: Casein kinase II subunit alpha (Homo sapiens) (UniProt P68400); details: at 0.1 µM
Chain of Casein kinase II subunit alpha (Homo sapiens) (P68400 whole entry, looked up): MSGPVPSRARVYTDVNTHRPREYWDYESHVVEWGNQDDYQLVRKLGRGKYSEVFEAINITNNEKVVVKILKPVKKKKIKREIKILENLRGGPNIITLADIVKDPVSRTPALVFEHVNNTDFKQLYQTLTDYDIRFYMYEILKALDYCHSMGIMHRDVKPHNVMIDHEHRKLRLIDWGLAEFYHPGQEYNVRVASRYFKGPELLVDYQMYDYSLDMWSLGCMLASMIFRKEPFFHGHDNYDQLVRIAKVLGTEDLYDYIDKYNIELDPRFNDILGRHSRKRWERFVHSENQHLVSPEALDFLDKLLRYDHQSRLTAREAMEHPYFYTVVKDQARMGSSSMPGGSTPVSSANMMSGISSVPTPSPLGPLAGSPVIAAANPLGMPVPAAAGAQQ

[5] = target: Casein kinase II subunit alpha (Homo sapiens) (UniProt P68400); details: at 1 µM
[6] = target: T2, Inhibitor of nuclear factor kappa-B kinase subunit alpha (Homo sapiens) (UniProt O15111); details: at 0.1 µM
T2 sequence (whole entry): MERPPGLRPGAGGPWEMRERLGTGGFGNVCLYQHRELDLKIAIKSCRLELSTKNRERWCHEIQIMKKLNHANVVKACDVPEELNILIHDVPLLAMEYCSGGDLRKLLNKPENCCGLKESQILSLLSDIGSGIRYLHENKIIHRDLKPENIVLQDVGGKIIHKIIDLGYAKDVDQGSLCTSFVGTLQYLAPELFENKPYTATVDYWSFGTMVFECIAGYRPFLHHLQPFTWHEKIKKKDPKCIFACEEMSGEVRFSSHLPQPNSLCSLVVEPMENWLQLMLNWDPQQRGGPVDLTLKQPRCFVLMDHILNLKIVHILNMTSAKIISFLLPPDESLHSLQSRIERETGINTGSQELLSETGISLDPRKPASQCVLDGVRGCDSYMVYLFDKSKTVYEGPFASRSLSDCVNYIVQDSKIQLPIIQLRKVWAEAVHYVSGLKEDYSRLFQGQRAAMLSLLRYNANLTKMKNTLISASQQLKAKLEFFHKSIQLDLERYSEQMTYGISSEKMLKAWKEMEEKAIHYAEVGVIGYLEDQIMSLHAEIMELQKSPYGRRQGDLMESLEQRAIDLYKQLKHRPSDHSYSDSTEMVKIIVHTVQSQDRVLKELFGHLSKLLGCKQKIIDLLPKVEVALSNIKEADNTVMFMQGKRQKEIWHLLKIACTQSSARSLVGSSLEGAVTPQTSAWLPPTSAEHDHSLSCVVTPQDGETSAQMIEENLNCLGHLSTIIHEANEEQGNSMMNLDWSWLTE

[7] = target: T2, Inhibitor of nuclear factor kappa-B kinase subunit alpha (Homo sapiens); details: at 1 µM
[8] = target: T3, Inhibitor of nuclear factor kappa-B kinase subunit beta (Homo sapiens) (UniProt O14920); details: at 0.1 µM
T3 sequence (whole entry): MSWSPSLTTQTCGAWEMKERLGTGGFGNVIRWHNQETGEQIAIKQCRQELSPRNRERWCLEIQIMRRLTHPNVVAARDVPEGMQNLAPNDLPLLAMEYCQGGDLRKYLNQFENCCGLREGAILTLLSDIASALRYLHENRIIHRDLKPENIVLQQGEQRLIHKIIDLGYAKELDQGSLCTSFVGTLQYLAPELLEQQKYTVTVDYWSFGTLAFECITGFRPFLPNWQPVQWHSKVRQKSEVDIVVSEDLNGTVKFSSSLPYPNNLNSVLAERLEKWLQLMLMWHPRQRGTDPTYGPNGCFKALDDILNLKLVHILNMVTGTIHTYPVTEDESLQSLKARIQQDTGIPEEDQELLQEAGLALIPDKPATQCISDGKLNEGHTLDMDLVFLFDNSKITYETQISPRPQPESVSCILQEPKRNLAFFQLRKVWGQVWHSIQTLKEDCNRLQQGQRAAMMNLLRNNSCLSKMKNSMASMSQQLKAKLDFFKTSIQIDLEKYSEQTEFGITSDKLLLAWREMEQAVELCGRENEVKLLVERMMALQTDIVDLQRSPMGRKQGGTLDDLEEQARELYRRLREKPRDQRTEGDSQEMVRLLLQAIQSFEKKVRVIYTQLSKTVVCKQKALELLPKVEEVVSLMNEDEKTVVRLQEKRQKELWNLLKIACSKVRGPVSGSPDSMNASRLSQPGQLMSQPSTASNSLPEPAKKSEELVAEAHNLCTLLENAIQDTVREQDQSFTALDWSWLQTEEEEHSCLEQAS

[9] = target: T3, Inhibitor of nuclear factor kappa-B kinase subunit beta (Homo sapiens); details: at 1 µM
[10] = target: T4, Inhibitor of nuclear factor kappa-B kinase subunit epsilon (Homo sapiens) (UniProt Q14164); details: at 0.1 µM
T4 sequence (whole entry): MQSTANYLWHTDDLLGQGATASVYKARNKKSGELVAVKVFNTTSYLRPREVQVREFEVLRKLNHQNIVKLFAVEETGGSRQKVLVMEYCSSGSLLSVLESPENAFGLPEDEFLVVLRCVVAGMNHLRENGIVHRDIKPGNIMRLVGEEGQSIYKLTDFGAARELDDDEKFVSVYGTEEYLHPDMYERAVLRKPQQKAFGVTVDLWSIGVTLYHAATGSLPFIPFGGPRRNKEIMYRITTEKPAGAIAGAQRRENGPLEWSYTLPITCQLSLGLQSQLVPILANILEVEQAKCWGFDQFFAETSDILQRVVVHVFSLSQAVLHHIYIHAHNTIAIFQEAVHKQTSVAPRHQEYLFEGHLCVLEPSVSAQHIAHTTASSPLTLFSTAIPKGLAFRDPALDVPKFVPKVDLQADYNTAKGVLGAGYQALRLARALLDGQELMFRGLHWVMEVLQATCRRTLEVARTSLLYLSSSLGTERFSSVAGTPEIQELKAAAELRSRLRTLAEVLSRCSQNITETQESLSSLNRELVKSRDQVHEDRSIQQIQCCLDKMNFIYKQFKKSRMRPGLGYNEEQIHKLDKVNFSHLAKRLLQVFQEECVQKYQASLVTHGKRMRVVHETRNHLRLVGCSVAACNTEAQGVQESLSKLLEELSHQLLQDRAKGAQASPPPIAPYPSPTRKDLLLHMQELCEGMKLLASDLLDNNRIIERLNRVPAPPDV

[11] = target: T4, Inhibitor of nuclear factor kappa-B kinase subunit epsilon (Homo sapiens); details: at 1 µM
[12] = target: T5, Serine/threonine-protein kinase Nek1 (Homo sapiens) (UniProt Q96PY6); details: at 0.1 µM
T5 sequence (whole entry): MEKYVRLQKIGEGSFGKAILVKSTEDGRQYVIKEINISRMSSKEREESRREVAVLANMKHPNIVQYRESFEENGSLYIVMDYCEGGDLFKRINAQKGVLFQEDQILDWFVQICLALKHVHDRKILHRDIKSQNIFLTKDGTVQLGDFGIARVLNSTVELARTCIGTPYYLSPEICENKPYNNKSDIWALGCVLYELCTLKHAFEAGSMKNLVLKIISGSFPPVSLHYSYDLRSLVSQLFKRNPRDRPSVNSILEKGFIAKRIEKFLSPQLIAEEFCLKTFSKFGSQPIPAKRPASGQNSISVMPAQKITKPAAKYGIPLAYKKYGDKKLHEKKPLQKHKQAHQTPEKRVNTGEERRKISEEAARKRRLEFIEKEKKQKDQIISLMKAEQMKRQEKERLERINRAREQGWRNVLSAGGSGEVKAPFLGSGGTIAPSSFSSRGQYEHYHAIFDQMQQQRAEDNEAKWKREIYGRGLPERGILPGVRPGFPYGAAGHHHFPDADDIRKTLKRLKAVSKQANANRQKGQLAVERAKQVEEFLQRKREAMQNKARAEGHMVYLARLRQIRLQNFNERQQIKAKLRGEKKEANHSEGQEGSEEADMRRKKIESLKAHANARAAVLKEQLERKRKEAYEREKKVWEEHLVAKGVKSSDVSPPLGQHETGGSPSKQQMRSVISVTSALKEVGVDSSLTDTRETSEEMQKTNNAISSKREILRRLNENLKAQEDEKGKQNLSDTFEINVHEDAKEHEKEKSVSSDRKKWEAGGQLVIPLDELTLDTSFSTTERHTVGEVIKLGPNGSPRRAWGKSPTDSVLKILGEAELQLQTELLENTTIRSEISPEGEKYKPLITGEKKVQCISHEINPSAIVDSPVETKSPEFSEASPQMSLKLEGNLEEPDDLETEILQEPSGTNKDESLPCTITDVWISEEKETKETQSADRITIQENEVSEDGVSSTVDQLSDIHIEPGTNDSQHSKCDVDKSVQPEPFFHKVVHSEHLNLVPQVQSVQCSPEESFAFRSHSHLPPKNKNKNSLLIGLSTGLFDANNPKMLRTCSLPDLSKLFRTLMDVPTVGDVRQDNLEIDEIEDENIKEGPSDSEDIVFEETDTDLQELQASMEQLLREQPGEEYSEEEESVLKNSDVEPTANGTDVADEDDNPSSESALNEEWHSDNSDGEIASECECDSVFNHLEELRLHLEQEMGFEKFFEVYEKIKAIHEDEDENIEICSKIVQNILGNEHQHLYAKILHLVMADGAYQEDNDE

[13] = target: T5, Serine/threonine-protein kinase Nek1 (Homo sapiens); details: at 1 µM
[14] = target: T6, Serine/threonine-protein kinase Nek2 (Homo sapiens) (UniProt P51955); details: at 0.1 µM
T6 sequence (whole entry): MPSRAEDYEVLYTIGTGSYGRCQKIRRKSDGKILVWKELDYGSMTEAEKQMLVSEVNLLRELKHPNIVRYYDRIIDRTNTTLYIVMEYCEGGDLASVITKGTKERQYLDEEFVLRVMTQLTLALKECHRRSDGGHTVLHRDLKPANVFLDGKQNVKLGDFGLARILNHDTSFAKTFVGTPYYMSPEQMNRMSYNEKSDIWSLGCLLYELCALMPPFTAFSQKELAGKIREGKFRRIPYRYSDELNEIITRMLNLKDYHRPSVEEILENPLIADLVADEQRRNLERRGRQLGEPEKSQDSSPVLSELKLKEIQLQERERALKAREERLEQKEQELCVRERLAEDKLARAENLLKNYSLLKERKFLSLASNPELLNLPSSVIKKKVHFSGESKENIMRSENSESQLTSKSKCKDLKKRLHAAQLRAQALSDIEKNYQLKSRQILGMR

[15] = target: T6, Serine/threonine-protein kinase Nek2 (Homo sapiens); details: at 1 µM
[16] = target: Serine/threonine-protein kinase Nek6 (Homo sapiens) (UniProt Q9HC98); details: at 0.1 µM
Chain of Serine/threonine-protein kinase Nek6 (Homo sapiens) (Q9HC98 whole entry): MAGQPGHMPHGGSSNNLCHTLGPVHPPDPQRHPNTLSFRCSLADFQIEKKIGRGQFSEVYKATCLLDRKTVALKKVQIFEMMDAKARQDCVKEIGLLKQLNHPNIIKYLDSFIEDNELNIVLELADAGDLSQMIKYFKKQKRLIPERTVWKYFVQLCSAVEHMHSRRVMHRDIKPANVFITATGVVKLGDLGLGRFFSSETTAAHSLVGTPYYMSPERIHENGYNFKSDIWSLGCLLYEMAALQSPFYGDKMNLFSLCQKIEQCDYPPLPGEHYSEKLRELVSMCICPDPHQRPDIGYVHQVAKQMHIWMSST

[17] = target: Serine/threonine-protein kinase Nek6 (Homo sapiens) (UniProt Q9HC98); details: at 1 µM
[18] = target: Serine/threonine-protein kinase Nek7 (Homo sapiens) (UniProt Q8TDX7); details: at 0.1 µM
Chain of Serine/threonine-protein kinase Nek7 (Homo sapiens) (Q8TDX7 whole entry, looked up): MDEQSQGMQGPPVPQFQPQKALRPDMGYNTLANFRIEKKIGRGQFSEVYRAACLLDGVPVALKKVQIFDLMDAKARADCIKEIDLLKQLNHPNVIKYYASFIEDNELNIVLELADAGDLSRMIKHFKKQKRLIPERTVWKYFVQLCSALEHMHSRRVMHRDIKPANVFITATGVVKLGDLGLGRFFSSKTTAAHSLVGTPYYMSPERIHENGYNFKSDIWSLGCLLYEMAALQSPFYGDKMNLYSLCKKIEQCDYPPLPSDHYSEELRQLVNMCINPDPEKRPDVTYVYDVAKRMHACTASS

[19] = target: Serine/threonine-protein kinase Nek7 (Homo sapiens) (UniProt Q8TDX7); details: at 1 µM
[20] = target: T7, Serine/threonine-protein kinase Nek9 (Homo sapiens) (UniProt Q8TD19); details: at 0.1 µM;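 note: reported value is the mean percent inhibition of NEK9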
T7 sequence (whole entry): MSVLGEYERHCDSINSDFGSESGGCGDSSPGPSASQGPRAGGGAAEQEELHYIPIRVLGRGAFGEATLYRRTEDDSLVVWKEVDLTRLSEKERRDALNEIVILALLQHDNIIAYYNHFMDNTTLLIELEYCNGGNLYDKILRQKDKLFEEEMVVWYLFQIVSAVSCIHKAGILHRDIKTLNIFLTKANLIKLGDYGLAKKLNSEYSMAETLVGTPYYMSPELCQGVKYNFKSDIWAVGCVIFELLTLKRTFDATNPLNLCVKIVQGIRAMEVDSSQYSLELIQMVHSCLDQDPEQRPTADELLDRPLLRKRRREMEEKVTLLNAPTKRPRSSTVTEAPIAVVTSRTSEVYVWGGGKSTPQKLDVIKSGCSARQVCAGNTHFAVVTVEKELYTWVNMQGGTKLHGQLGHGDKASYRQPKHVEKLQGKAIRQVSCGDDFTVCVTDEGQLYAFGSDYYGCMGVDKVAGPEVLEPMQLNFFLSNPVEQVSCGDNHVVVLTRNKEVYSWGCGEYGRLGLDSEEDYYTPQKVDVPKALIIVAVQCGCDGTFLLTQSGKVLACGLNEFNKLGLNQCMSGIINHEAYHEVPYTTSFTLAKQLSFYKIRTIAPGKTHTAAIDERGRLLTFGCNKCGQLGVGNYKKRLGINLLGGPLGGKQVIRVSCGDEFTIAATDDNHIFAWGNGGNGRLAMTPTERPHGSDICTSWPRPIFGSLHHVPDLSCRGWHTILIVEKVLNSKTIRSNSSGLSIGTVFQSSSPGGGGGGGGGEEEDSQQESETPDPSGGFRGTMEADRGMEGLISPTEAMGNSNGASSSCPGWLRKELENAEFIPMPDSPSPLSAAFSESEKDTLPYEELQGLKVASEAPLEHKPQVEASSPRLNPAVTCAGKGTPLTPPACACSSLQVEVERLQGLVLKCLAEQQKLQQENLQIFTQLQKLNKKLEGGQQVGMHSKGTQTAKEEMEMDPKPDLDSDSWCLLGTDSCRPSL

Chain of Sphingosine kinase 1 (Homo sapiens) (Q9NYA1 whole entry): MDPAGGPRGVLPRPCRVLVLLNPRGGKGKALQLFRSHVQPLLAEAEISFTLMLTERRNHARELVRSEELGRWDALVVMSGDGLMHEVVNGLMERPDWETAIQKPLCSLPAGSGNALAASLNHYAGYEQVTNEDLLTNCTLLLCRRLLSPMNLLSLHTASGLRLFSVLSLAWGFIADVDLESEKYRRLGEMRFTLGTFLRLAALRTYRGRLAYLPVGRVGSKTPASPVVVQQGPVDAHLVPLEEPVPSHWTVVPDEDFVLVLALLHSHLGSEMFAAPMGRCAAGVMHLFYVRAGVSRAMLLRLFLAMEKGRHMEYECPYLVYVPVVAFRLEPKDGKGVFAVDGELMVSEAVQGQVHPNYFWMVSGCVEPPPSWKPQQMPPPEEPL

Compound | inhibition [1] [%] | inhibition [2] [%] | inhibition [3] [%] | inhibition [4] [%] | inhibition [5] [%] | inhibition [6] [%] | inhibition [7] [%] | inhibition [8] [%] | inhibition [9] [%] | inhibition [10] [%] | inhibition [11] [%] | inhibition [12] [%] | inhibition [13] [%] | inhibition [14] [%] | inhibition [15] [%] | inhibition [16] [%] | inhibition [17] [%] | inhibition [18] [%] | inhibition [19] [%] | inhibition [20] [%]
Fc1cccc(COc2ccc(Nc3ncnc4cc(-c5ccc[nH]5)sc34)cc2Cl)c1 | 4.94 | 0.87 | -0.25 | 1.61 | 2.66 | 2.16 | 1.99 | 2.5 | 1.35 | 2.66 | 3.19 | 1.42 | 4.17 | 3.51 | 5.24 | 1.65 | 3.84 | 5.51 | 2.22 | 1.71
CCn1c(-c2nonc2N)nc2cnc(Oc3cccc(NC(=O)c4ccc(OCCN5CCOCC5)cc4)c3)cc21 | -0.28 | 0.73 | -0.35 | 2.94 | 5.71 | 11 | 10.1 | 5.72 | 2.67 | 7.92 | 27.5 | 1.53 | 3.94 | 3.27 | 2.29 | 2.55 | 4.96 | 6.06 | 3.89 | 7.58
